# According to PubChem BioAssay AID1159580 (chemical genetic matrix, 2015):
# About 2,000 (36%) of roughly 5,500 compounds were called active. Not shown: some 18% with an inconclusive outcome. The list shows a part of the results. Values without a mark were called inactive. Rule as the data show it: active = normalized growth mostly below about 0.91 (no sharp cut-off); inconclusive = no clear call, values can overlap the other calls; inactive = mostly above about 0.92.
# Assay: chemical genetic growth profiling, strain panel (AID 1159580);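 also: tested at 20 µM; growth read once vehicle control cultures reached saturation at 30 °C; 1 = growth at the plate median or of vehicle wells; lower values mean less growth of the strain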
# Settings: growth OD
# [1] = S. cerevisiae deletion strains, locus YDL101C, strain DUN1, active compounds read low
# [2] = S. cerevisiae deletion strains, locus YHR030C, strain SLT2, active compounds read low
# [3] = S. cerevisiae deletion strains, locus YHR079C, strain IRE1, active compounds read low
# [4] = S. cerevisiae deletion strains, locus YJL095W, strain BCK1, active compounds read low
# [5] = S. cerevisiae deletion strains, locus YJR066W, strain TOR1, active compounds read low
# [6] = S. cerevisiae deletion strains, locus YLR113W, strain HOG1, active compounds read low
# [7] = S. cerevisiae deletion strains, locus YNL183C, strain NPR1, active compounds read low
# [8] = S. cerevisiae deletion strains, locus YOR231W, strain MKK1, active compounds read low
# [9] = S. cerevisiae deletion strains, locus YPL256C, strain CLN2, active compounds read low
smiles,measurement,setting,value
O=C(NNc1c(Cl)cccc1Cl)c1ccc([N+](=O)[O-])o1,normalized growth,"S. cerevisiae deletion strains, locus YAR019C, strain CDC15, active compounds read low",0.956
same,normalized growth,"S. cerevisiae deletion strains, locus YBL105C, strain PKC1, active compounds read low",0.967
same,normalized growth,"S. cerevisiae deletion strains, locus YBR135W, strain CKS1, active compounds read low",0.957
same,normalized growth,"S. cerevisiae deletion strains, locus YBR136W, strain MEC1, active compounds read low",0.964
same,normalized growth,"S. cerevisiae deletion strains, locus YBR160W, strain CDC28, active compounds read low",0.945
same,normalized growth,"S. cerevisiae deletion strains, locus YDL017W, strain CDC7, active compounds read low",0.972
same,normalized growth,"S. cerevisiae deletion strains, locus YDL028C, strain MPS1, active compounds read low",0.941
same,normalized growth,[1],0.964
same,normalized growth,"S. cerevisiae deletion strains, locus YDL108W, strain KIN28, active compounds read low",0.949
same,normalized growth,"S. cerevisiae deletion strains, locus YDL132W, strain cdc53, active compounds read low",0.936
same,normalized growth,"S. cerevisiae deletion strains, locus YDL214C, strain PRR2, active compounds read low",0.895
same,normalized growth,"S. cerevisiae deletion strains, locus YDR052C, strain DBF4, active compounds read low",0.981
same,normalized growth,"S. cerevisiae deletion strains, locus YDR054C, strain cdc34, active compounds read low",0.959
same,normalized growth,"S. cerevisiae deletion strains, locus YDR226W, strain ADK1, active compounds read low",0.96
same,normalized growth,"S. cerevisiae deletion strains, locus YDR477W, strain SNF1, active compounds read low",0.873
same,normalized growth,"S. cerevisiae deletion strains, locus YER123W, strain YCK3, active compounds read low",0.87
same,normalized growth,"S. cerevisiae deletion strains, locus YER133W, strain GLC7, active compounds read low",0.916
same,normalized growth,"S. cerevisiae deletion strains, locus YFL009W, strain cdc4, active compounds read low",0.918
same,normalized growth,"S. cerevisiae deletion strains, locus YFL029C, strain CAK1, active compounds read low",0.948
same,normalized growth,"S. cerevisiae deletion strains, locus YFR003C, strain YPI1, active compounds read low",0.965
same,normalized growth,"S. cerevisiae deletion strains, locus YFR019W, strain FAB1, active compounds read low",0.89
same,normalized growth,"S. cerevisiae deletion strains, locus YFR028C, strain CDC14, active compounds read low",0.925
same,normalized growth,"S. cerevisiae deletion strains, locus YGR040W, strain KSS1, active compounds read low",0.883
same,normalized growth,"S. cerevisiae deletion strains, locus YGR052W, strain FMP48, active compounds read low",0.938
same,normalized growth,"S. cerevisiae deletion strains, locus YGR092W, strain DBF2, active compounds read low",0.874
same,normalized growth,[2],0.698 (active)
same,normalized growth,[3],0.885
same,normalized growth,"S. cerevisiae deletion strains, locus YHR082C, strain KSP1, active compounds read low",0.916
same,normalized growth,"S. cerevisiae deletion strains, locus YHR205W, strain SCH9, active compounds read low",0.897
same,normalized growth,"S. cerevisiae deletion strains, locus YIL147C, strain SLN1, active compounds read low",0.96
same,normalized growth,[4],0.833
same,normalized growth,"S. cerevisiae deletion strains, locus YJL128C, strain PBS2, active compounds read low",0.899
same,normalized growth,"S. cerevisiae deletion strains, locus YJL157C, strain FAR1, active compounds read low",0.907
same,normalized growth,"S. cerevisiae deletion strains, locus YJR016C, strain ILV3, active compounds read low",0.956
same,normalized growth,"S. cerevisiae deletion strains, locus YJR066W, strain TOR1 (second series), active compounds read low",0.851
same,normalized growth,[5],0.848
same,normalized growth,"S. cerevisiae deletion strains, locus YKL048C, strain ELM1, active compounds read low",0.909
same,normalized growth,"S. cerevisiae deletion strains, locus YKL067W, strain YNK1, active compounds read low",0.886
same,normalized growth,"S. cerevisiae deletion strains, locus YKL101W, strain HSL1, active compounds read low",0.884
same,normalized growth,"S. cerevisiae deletion strains, locus YKL193C, strain SDS22, active compounds read low",0.956
same,normalized growth,"S. cerevisiae deletion strains, locus YKL203C, strain TOR2, active compounds read low",0.974
same,normalized growth,[6],0.777 (active)
same,normalized growth,"S. cerevisiae deletion strains, locus YLR133W, strain CKI1, active compounds read low",0.906
same,normalized growth,"S. cerevisiae deletion strains, locus YLR403W, strain SFP1, active compounds read low",0.897
same,normalized growth,"S. cerevisiae deletion strains, locus YML070W, strain DAK1, active compounds read low",0.884
same,normalized growth,"S. cerevisiae deletion strains, locus YMR001C, strain CDC5, active compounds read low",0.957
same,normalized growth,"S. cerevisiae deletion strains, locus YMR205C, strain PFK2 (second series), active compounds read low",0.937
same,normalized growth,"S. cerevisiae deletion strains, locus YMR277W, strain FCP1, active compounds read low",0.932
same,normalized growth,"S. cerevisiae deletion strains, locus YNL006W, strain LST8, active compounds read low",0.973
same,normalized growth,"S. cerevisiae deletion strains, locus YNL020C, strain ARK1, active compounds read low",0.919
same,normalized growth,"S. cerevisiae deletion strains, locus YNL161W, strain CBK1, active compounds read low",0.966
same,normalized growth,[7],0.935
same,normalized growth,"S. cerevisiae deletion strains, locus YNL207W, strain RIO2, active compounds read low",0.953
same,normalized growth,"S. cerevisiae deletion strains, locus YNL222W, strain SSU72, active compounds read low",0.94
same,normalized growth,"S. cerevisiae deletion strains, locus YNL307C, strain MCK1 (second series), active compounds read low",0.887
same,normalized growth,"S. cerevisiae deletion strains, locus YOL078W, strain AVO1, active compounds read low",0.945
same,normalized growth,"S. cerevisiae deletion strains, locus YOL136C, strain PFK27, active compounds read low",0.886
same,normalized growth,"S. cerevisiae deletion strains, locus YOR061W, strain CKA2, active compounds read low",0.914
same,normalized growth,"S. cerevisiae deletion strains, locus YOR119C, strain RIO1, active compounds read low",0.917
same,normalized growth,[8],0.837
same,normalized growth,"S. cerevisiae deletion strains, locus YOR329C, strain SCD5, active compounds read low",0.967
same,normalized growth,"S. cerevisiae deletion strains, locus YPL031C, strain PHO85, active compounds read low",0.88
same,normalized growth,"S. cerevisiae deletion strains, locus YPL153C, strain RAD53, active compounds read low",0.875
same,normalized growth,"S. cerevisiae deletion strains, locus YPL204W, strain HRR25, active compounds read low",0.866
same,normalized growth,"S. cerevisiae deletion strains, locus YPL209C, strain IPL1, active compounds read low",0.964
same,normalized growth,[9],0.811 (active)
same,normalized growth,"S. cerevisiae deletion strains, locus YPR025C, strain CCL1, active compounds read low",0.962
same,normalized growth,"S. cerevisiae deletion strains, locus YPR106W, strain ISR1, active compounds read low",0.96
same,normalized growth,"S. cerevisiae deletion strains, locus YPR111W, strain DBF20, active compounds read low",0.94
same,normalized growth,"S. cerevisiae deletion strains, strain NNK1, active compounds read low",0.965
same,normalized growth,"S. cerevisiae deletion strains, strain TSCII, active compounds read low",0.947
O=C(NC(=S)Nc1ccc(Cl)cc1)c1ccc([N+](=O)[O-])o1,normalized growth,"S. cerevisiae deletion strains, locus YAL013W, strain DEP1, active compounds read low",0.958
same,normalized growth,"S. cerevisiae deletion strains, locus YBR229C, strain ROT2, active compounds read low",0.975
same,normalized growth,[1],1.03
same,normalized growth,"S. cerevisiae deletion strains, locus YDL134C, strain PPH21, active compounds read low",0.999
same,normalized growth,"S. cerevisiae deletion strains, locus YDR150W, strain NUM1, active compounds read low",0.964
same,normalized growth,"S. cerevisiae deletion strains, locus YEL061C, strain CIN8, active compounds read low",0.98
same,normalized growth,"S. cerevisiae deletion strains, locus YGR078C, strain PAC10, active compounds read low",0.963
same,normalized growth,[2],0.714
same,normalized growth,"S. cerevisiae deletion strains, locus YHR087W, strain rtc3, active compounds read low",0.955
same,normalized growth,"S. cerevisiae deletion strains, locus YJR043C, strain POL32, active compounds read low",0.985
same,normalized growth,"S. cerevisiae deletion strains, locus YJR075W, strain HOC1, active compounds read low",0.984
same,normalized growth,"S. cerevisiae deletion strains, locus YLR039C, strain RIC1, active compounds read low",0.899
same,normalized growth,"S. cerevisiae deletion strains, locus YLR058C, strain SHM2 (second series), active compounds read low",0.984
same,normalized growth,"S. cerevisiae deletion strains, locus YLR085C, strain ARP6, active compounds read low",0.892
same,normalized growth,"S. cerevisiae deletion strains, locus YLR262C, strain YPT6, active compounds read low",0.917
same,normalized growth,"S. cerevisiae deletion strains, locus YML094W, strain GIM5, active compounds read low",0.945
same,normalized growth,"S. cerevisiae deletion strains, locus YMR219W, strain ESC1, active compounds read low",0.978
same,normalized growth,"S. cerevisiae deletion strains, locus YMR263W, strain SAP30, active compounds read low",0.985
same,normalized growth,"S. cerevisiae deletion strains, locus YNL128W, strain TEP1, active compounds read low",0.979
same,normalized growth,"S. cerevisiae deletion strains, locus YNL153C, strain GIM3, active compounds read low",0.999
same,normalized growth,"S. cerevisiae deletion strains, locus YNL298W, strain CLA4 (second series), active compounds read low",0.912
same,normalized growth,"S. cerevisiae deletion strains, locus YNL322C, strain KRE1, active compounds read low",0.96
same,normalized growth,"S. cerevisiae deletion strains, locus YNR030W, strain Alg12, active compounds read low",0.956
same,normalized growth,"S. cerevisiae deletion strains, locus YOL006C, strain TOP1, active compounds read low",0.999
same,normalized growth,"S. cerevisiae deletion strains, locus YPL055C, strain LGE1, active compounds read low",0.937
same,normalized growth,"S. cerevisiae deletion strains, locus YPL241C, strain CIN2, active compounds read low",1.08
same,normalized growth,"S. cerevisiae deletion strains, locus YPR135W, strain CTF4, active compounds read low",0.577 (active)
same,normalized growth,"S. cerevisiae strains, strain wild type, active compounds read low",0.981
O=C(N/N=C\c1ccc([N+](=O)[O-])o1)c1ccc(O)cc1,normalized growth,[2],0.924
same,normalized growth,[3],0.936
same,normalized growth,[4],0.907
same,normalized growth,[5],0.883
same,normalized growth,[6],0.872
same,normalized growth,[7],0.869
same,normalized growth,[8],0.91
same,normalized growth,[9],0.956
